In PubChem BioAssay AID1159580 (chemical genetic matrix, 2015):
Screen size: about 5,500 compounds; about 2,000 (36%) were called active. About 18% were inconclusive and are not listed. Cut-off read from the data, not from the text of the source: active = normalized growth mostly below about 0.91 (no sharp cut-off); inconclusive = no clear call, values can overlap the other calls; inactive = mostly above about 0.92. The list shows a part of the results.

Assay: chemical genetic growth profiling, strain panel (AID 1159580);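 note: tested at 20 µM; growth read once vehicle control cultures reached saturation at 30 °C; 1 = growth at the plate median or of vehicle wells; lower values mean less growth of the strain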
Conditions: growth OD

Measured: normalized growth

S=c1nc[nH]c2nc[nH]c12
inactive: S. cerevisiae deletion strains, locus YJR075W, strain HOC1, stronger effect = lower value 0.996 | S. cerevisiae deletion strains, locus YKL009W, strain mrt4, stronger effect = lower value 0.987 | S. cerevisiae deletion strains, locus YKL068W, stronger effect = lower value 0.983 | S. cerevisiae deletion strains, locus YKL085W, strain MDH1 (second series), stronger effect = lower value 0.966 | S. cerevisiae deletion strains, locus YKL085W, strain MDH1, stronger effect = lower value 0.966 | S. cerevisiae deletion strains, locus YKL160W, strain elf1, stronger effect = lower value 1.04 | S. cerevisiae deletion strains, locus YKR001C, strain vps1, stronger effect = lower value 0.99 | S. cerevisiae deletion strains, locus YKR026C, strain gcn3, stronger effect = lower value 1.01 | S. cerevisiae deletion strains, locus YKR091W, strain srl3, stronger effect = lower value 0.996 | S. cerevisiae deletion strains, locus YLL001W, strain dnm1, stronger effect = lower value 1.01 | S. cerevisiae deletion strains, locus YLL026W, stronger effect = lower value 1.01 | S. cerevisiae deletion strains, locus YLL041C, strain sdh2, stronger effect = lower value 0.989 | S. cerevisiae deletion strains, locus YLR027C, strain aat2, stronger effect = lower value 1.02 | S. cerevisiae deletion strains, locus YLR039C, strain RIC1, stronger effect = lower value 1 | S. cerevisiae deletion strains, locus YLR058C, strain SHM2, stronger effect = lower value 0.982 | S. cerevisiae deletion strains, locus YLR102C, strain apc9, stronger effect = lower value 0.978 | S. cerevisiae deletion strains, locus YLR113W, strain HOG1, stronger effect = lower value 1 | S. cerevisiae deletion strains, locus YLR221C, strain rsa3, stronger effect = lower value 1.01 | S. cerevisiae deletion strains, locus YLR258W, strain gsy2, stronger effect = lower value 1.01 | S. cerevisiae deletion strains, locus YLR262C, strain YPT6 (second series), stronger effect = lower value 1.03 | S. cerevisiae deletion strains, locus YLR262C, strain YPT6, stronger effect = lower value 0.959 | S. cerevisiae deletion strains, locus YLR268W, strain sec22, stronger effect = lower value 1 | S. cerevisiae deletion strains, locus YLR320W, strain mms22, stronger effect = lower value 1.02 | S. cerevisiae deletion strains, locus YLR330W, strain CHS5, stronger effect = lower value 0.992 | S. cerevisiae deletion strains, locus YLR342W, strain FKS1 (second series), stronger effect = lower value 1 | S. cerevisiae deletion strains, locus YLR342W, strain FKS1, stronger effect = lower value 1.02 | S. cerevisiae deletion strains, locus YLR357W, strain rsc2, stronger effect = lower value 1.08 | S. cerevisiae deletion strains, locus YLR370C, strain arc18, stronger effect = lower value 1.01 | S. cerevisiae deletion strains, locus YLR371W, strain rom2, stronger effect = lower value 0.988 | S. cerevisiae deletion strains, locus YLR384C, strain iki3, stronger effect = lower value 1 | S. cerevisiae deletion strains, locus YLR418C, strain cdc73, stronger effect = lower value 1.01 | S. cerevisiae deletion strains, locus YML016C, strain PPZ1, stronger effect = lower value 1 | S. cerevisiae deletion strains, locus YML032C, strain rad52, stronger effect = lower value 1 | S. cerevisiae deletion strains, locus YML120C, strain ndi1, stronger effect = lower value 0.986 | S. cerevisiae deletion strains, locus YML124C, strain tub3, stronger effect = lower value 0.989 | S. cerevisiae deletion strains, locus YMR058W, strain fet3, stronger effect = lower value 0.988 | S. cerevisiae deletion strains, locus YMR078C, strain ctf18, stronger effect = lower value 0.973 | S. cerevisiae deletion strains, locus YMR125W, strain sto1, stronger effect = lower value 1.07 | S. cerevisiae deletion strains, locus YMR129W, stronger effect = lower value 1.01 | S. cerevisiae deletion strains, locus YMR205C, strain PFK2, stronger effect = lower value 1.01 | S. cerevisiae deletion strains, locus YMR223W, strain ubp8, stronger effect = lower value 0.949 | S. cerevisiae deletion strains, locus YMR231W, strain pep5, stronger effect = lower value 1.02 | S. cerevisiae deletion strains, locus YMR263W, strain SAP30, stronger effect = lower value 0.999 | S. cerevisiae deletion strains, locus YMR307W, strain GAS1, stronger effect = lower value 1.08 | S. cerevisiae deletion strains, locus YNL067W, strain RPL9B, stronger effect = lower value 0.996 | S. cerevisiae deletion strains, locus YNL071W, strain lat1, stronger effect = lower value 1 | S. cerevisiae deletion strains, locus YNL183C, strain NPR1, stronger effect = lower value 0.966 | S. cerevisiae deletion strains, locus YNL209W, strain ssb2, stronger effect = lower value 1.03 | S. cerevisiae deletion strains, locus YNL233W, strain BNI4, stronger effect = lower value 1 | S. cerevisiae deletion strains, locus YNL248C, strain rpa49, stronger effect = lower value 1.05 | S. cerevisiae deletion strains, locus YNL250W, strain rad50, stronger effect = lower value 0.974 | S. cerevisiae deletion strains, locus YNL271C, strain bni1, stronger effect = lower value 0.979 | S. cerevisiae deletion strains, locus YNL298W, strain CLA4, stronger effect = lower value 0.989 | S. cerevisiae deletion strains, locus YNL307C, strain MCK1, stronger effect = lower value 0.988 | S. cerevisiae deletion strains, locus YNL322C, strain KRE1 (second series), stronger effect = lower value 1.02 | S. cerevisiae deletion strains, locus YNL322C, strain KRE1, stronger effect = lower value 0.994 | S. cerevisiae deletion strains, locus YNR049C, strain mso1, stronger effect = lower value 1 | S. cerevisiae deletion strains, locus YNR052C, strain pop2, stronger effect = lower value 0.979 | S. cerevisiae deletion strains, locus YOL006C, strain TOP1, stronger effect = lower value 1.01 | S. cerevisiae deletion strains, locus YOL012C, strain htz1 0.693 | S. cerevisiae deletion strains, locus YOL147C, strain pex11, stronger effect = lower value 0.982 | S. cerevisiae deletion strains, locus YOR001W, strain rrp6, stronger effect = lower value 1 | S. cerevisiae deletion strains, locus YOR061W, strain CKA2, stronger effect = lower value 0.993 | S. cerevisiae deletion strains, locus YOR069W, strain VPS5, stronger effect = lower value 0.998 | S. cerevisiae deletion strains, locus YOR070C, strain gyp1, stronger effect = lower value 1.01 | S. cerevisiae deletion strains, locus YOR080W, strain dia2, stronger effect = lower value 1 | S. cerevisiae deletion strains, locus YOR083W, strain WHI5, stronger effect = lower value 0.983 | S. cerevisiae deletion strains, locus YOR106W, strain vam3, stronger effect = lower value 1.03 | S. cerevisiae deletion strains, locus YOR136W, strain idh2, stronger effect = lower value 0.99 | S. cerevisiae deletion strains, locus YOR144C, strain elg1, stronger effect = lower value 1 | S. cerevisiae deletion strains, locus YOR184W, strain ser1, stronger effect = lower value 0.996 | S. cerevisiae deletion strains, locus YOR231W, strain MKK1, stronger effect = lower value 1 | S. cerevisiae deletion strains, locus YOR265W, strain rbl2, stronger effect = lower value 1.01 | S. cerevisiae deletion strains, locus YOR270C, strain vph1, stronger effect = lower value 1.09 | S. cerevisiae deletion strains, locus YOR290C, strain snf2, stronger effect = lower value 1.04 | S. cerevisiae deletion strains, locus YOR316C, strain cot1, stronger effect = lower value 0.982 | S. cerevisiae deletion strains, locus YPL051W, strain arl3, stronger effect = lower value 1.01 | S. cerevisiae deletion strains, locus YPL055C, strain LGE1, stronger effect = lower value 0.992 | S. cerevisiae deletion strains, locus YPL078C, strain atp4, stronger effect = lower value 0.997 | S. cerevisiae deletion strains, locus YPL106C, strain sse1, stronger effect = lower value 1.01 | S. cerevisiae deletion strains, locus YPL240C, strain hsp82, stronger effect = lower value 1.01 | S. cerevisiae deletion strains, locus YPL241C, strain CIN2, stronger effect = lower value 0.994 | S. cerevisiae deletion strains, locus YPL256C, strain CLN2, stronger effect = lower value 1.04 | S. cerevisiae deletion strains, locus YPR119W, strain clb2, stronger effect = lower value 0.977 | S. cerevisiae deletion strains, locus YPR141C, strain kar3, stronger effect = lower value 0.98 | S. cerevisiae deletion strains, locus YPR163C, strain tif3, stronger effect = lower value 0.974 | S. cerevisiae deletion strains, locus YPR167C, strain met16, stronger effect = lower value 0.988 | S. cerevisiae deletion strains, strain wtn01, stronger effect = lower value 0.978 | S. cerevisiae strains, strain wild type, stronger effect = lower value 1
